Assay outcomes deposited in PubChem by ICCB-Longwood Screening Facility, Harvard Medical School.
Many of the other results were omitted from the sample, so hits are more common in it than they were.
Vaccinia pol inh – inhibitors of vaccinia virus processive DNA synthesis (E9 polymerase) | in vitro processive DNA synthesis, absorbance read-out; hits give low values | normalized absorbance, % (no concentration beside the values) | 46,000 compounds, 0.94% hits | AID 493162; in the data active = normalized absorbance mostly below about 85%, no sharp cut-off; inactive = mostly above about 86%
A number is an active result; . = inactive.

SMILES | Vaccinia pol inh
CCOC(=O)CCc1n[nH]c(=O)[nH]c1=O | .
COc1ccc2[nH]c3nc(=S)[nH]nc3c2c1 | .
O=C1c2ccccc2C(=O)N1c1nccs1 | .
CCC1C(=O)C2=C(CC(C)(C)CC2=O)N(c2ccc(OC)cc2)C1c1ccccc1 (configuration not stated) | .
N=C(N)SCc1ccccc1 | .
CC(C)CCNC(=O)c1cc(Sc2ccc(F)cc2)nc2ccccc12 | .
O=C1/C(=C/c2ccco2)CC(c2ccccc2)C/C1=C\c1ccco1 (configuration not stated) | .
COc1ccc2nc(Nc3ccccc3)sc2c1 | .
COc1ccc(-c2ncnc(C(F)(F)F)c2-c2cscn2)c(O)c1 | .
O=C1/C(=C/c2cc3ccccc3o2)CC/C1=C\c1cc2ccccc2o1 | .
O=C(NCCCN1CCCC1)c1cc2c(Cl)nc3ccccc3c2s1 | 32.7
N#CC(Sc1ccccc1)c1ccc(Cl)cc1 (configuration not stated) | .
CN(CC(O)Cn1c2ccccc2c2ccccc21)S(C)(=O)=O (configuration not stated) | .
O=C(O)CCCC(=O)Nc1ccc(-c2nc3ccccc3[nH]2)cc1 | 60
CCc1ccc(NC(=O)c2ccc3c(c2)N(CC)CCS3)cc1 | .
O=C(c1ccccc1C(=O)N1CCCCC1)N1CCCCC1 | .
CN1C(=S)N(C2CCCCC2)C(=O)/C1=C/c1ccccc1O | .
Nc1nc2ccccc2n1CCN1CCCCC1 | .
CN1CN=C(SCc2cccc(C#N)c2)NC1 | 76.1
O=C1OC(c2ccccc2)OC(=O)C1=C/C=C/c1ccccc1 (configuration not stated) | .
CC(O)CN=c1cc(-c2ccccc2)oc2ccc(Cl)cc12 (configuration not stated) | 45.6
O=C1/C(=C/c2ccco2)CC/C1=C\c1ccco1 | 24.2
CCCCN1C(=O)C(O)(CC(=O)c2c(C)coc2C)c2cc(Br)ccc21 (configuration not stated) | .
CCOC(=O)c1cc(-c2ccc(C)cc2)n(CCCC(=O)Nc2cccc(CC)c2)c1 | .
COC(=O)C1CCN(C(=O)c2ccc(OC)cc2)CC1 | .
SMILES | Vaccinia pol inh
c1ccc2c(c1)CSC(=NCc1ccncc1)N2 | .
Cc1ccc2oc(=O)c3cc(C(=O)NCCN4CCN(Cc5ccccc5)CC4)sc3c2c1 | .
N/C(=N\c1nc(=O)c2ccccc2s1)NC(=O)c1ccc(Cl)c(Cl)c1 | .
CCc1cccc2c(=O)c(CN(C)C)c(C)[nH]c12 | .
CC1CCc2c(sc(NC(=O)c3ccccc3)c2C(=O)N2CCCCC2)C1 (configuration not stated) | .
c1c2c(cc3sc(N4CCOCC4)nc13)OCCO2 | .
O=C(CCCC(=O)c1ccccc1)Nc1ncn[nH]1 | 72.6
Cc1ccc(NC(=O)CCCN2C(=O)/C(=C\c3ccc4c(c3)OCO4)SC2=S)cc1C | .
O=C(c1ccc(-c2nc3ccccc3s2)s1)N1CCCCC1 | .
O=C(/C=c1\[nH]c(=O)/c(=C/c2cccnc2)s1)c1ccc(Cl)cc1 | .
CCN1CCN(C(c2cccnc2)c2ccc3cccnc3c2O)CC1 (configuration not stated) | .
O=C(O)CCCC(=O)Nc1nc2ccccc2[nH]1 | .
S=c1cc(-c2ccccc2)ss1 | .
CCc1ccc(Nc2c3c(nc4ccccc24)CCC3)cc1 | .
Oc1ccccc1C=Nc1ccccc1O | .
O=C(NCC1CCCO1)c1ccc2c(c1)N(Cc1ccc(F)cc1)C(=O)/C(=C/c1ccccc1)S2 (configuration not stated) | .
CN(C1CCCCC1)C1CCN(C(=S)Nc2cc(F)cc(F)c2)CC1 | .
c1ccc(-c2nc3cc(NCc4cccnc4)ccc3o2)cc1 | .
CC(C)(C)c1ccc(Oc2ccc(NC(=O)CCCC(=O)O)cc2)cc1 | .
Cc1[nH]n(-c2ccccc2)c(=O)c1C=Nc1cccc(N)c1 | .
COc1ccc(N=Cc2ccccc2F)cc1 | 52.4
O=C(Nc1nn[nH]n1)c1cc(F)c(F)cc1Cl | .
O=C(O)CCC(=O)Nc1cccc(O)c1 | .
CCc1ccc(/C=C2\Sc3ccccc3N(CC(=O)O)C2=O)cc1 | 66.5
S=c1[nH]c(-c2ccccc2)c(-c2ccccc2)o1 | 62.5
SMILES | Vaccinia pol inh
O=C1c2ccccc2CCC1(CO)CO | .
COC(=O)c1ccc(NC(=S)N(C(C)C)C(C)C)cc1 | .
CC(C)(CN1CCCCCC1)NS(=O)(=O)c1ccccc1 | .
N/C(=N\c1nc2ccccc2s1)NC(=O)c1cccc(Cl)c1 | .
COC(=O)c1c(NC(=O)C(F)(F)F)sc2c1CCCC2 | .
CN(C)Cc1c2ccccc2cc2ccccc12 | 47.4
Cc1cc(NCc2cccnc2)c2ccc(Cl)cc2n1 | .
O=C(CSc1nccn1-c1ccc(Cl)cc1)NC1CCCC1 | .
O=S1(=O)CCC(N=Cc2ccc(-c3cccc(C(F)(F)F)c3)o2)C1 (configuration not stated) | .
COc1cc2cc(=O)[nH]c(C)c2cc1OC | .
CCOc1ccc(NC(=O)c2sc(C)c(CC(=O)Nc3ccc(Cl)cc3)c2O)cc1 | 80
c1ccc(-c2cc3c(N4CCc5ccccc54)ncnc3s2)cc1 | .
NNc1ccc(Cl)c(Cl)c1 | .
CC1CCCC(C)N1C(=O)c1cc(=O)c2ccccc2o1 (configuration not stated) | .
CCc1ccc(OCC(=O)N2CCOCC2)cc1 | .
CC1CC(C)CN(CCCNC(=O)c2cc3c(=O)[nH]c4ccccc4c3s2)C1 (configuration not stated) | 57.8
CCC(N=c1cc(-c2ccc(OC)cc2)oc2ccc(C)cc12)C(=O)O (configuration not stated) | .
CCCc1ccc2c(N)c(C(=O)c3ccc(Br)cc3)sc2n1 | .
CO[C@@]1(NC(=O)C(C(=O)O)c2ccc(O)cc2)C(=O)N2C(C(=O)O)=C(CSc3nnnn3C)CO[C@@H]21 (some centres not stated) | 8.0
O=C1NC(=O)/C(=C\C=C\c2ccccc2)S1 | 55
O=c1cc(-c2ccccc2)oc2ccc(Cl)cc12 | .
CCCC(=O)Nc1cccc(N)c1 | .
Cc1ccc(NC(=O)CCc2nnc3ccc(NC4CCCC4)nn23)cc1 | .
O=C1NC(=S)S/C1=C\c1ccccc1C(F)(F)F | .
COc1ccccc1CNC(=O)c1cc(C)c2c(C)nn(-c3ccccc3Cl)c2n1 | .
SMILES | Vaccinia pol inh
CCS(=O)(=O)CCc1nnc(NC(=O)Nc2cccc(C(F)(F)F)c2)s1 | .
CCOC(=O)c1ccc(N2N=C(C(F)(F)F)/C(=C/C=C/c3ccco3)C2=O)cc1 | .
FC(F)(F)c1ccc(C=Nc2cc(Cl)cc(Cl)c2)cc1 | .
Cc1c(C(=O)N2CCCC2)oc2ccc(S(=O)(=O)N3CCCC3)cc12 | .
Cc1ccc2nc(Cl)c3cc(C(=O)N(CCN(C)C)Cc4ccco4)sc3c2c1 | 53
COc1ncnc2sc(-c3ccccc3)cc12 | .
O=S(=O)(NCCNC/C=C/c1ccc(Br)cc1)c1cccc2cnccc12 | 89
COc1cccc(CNC(=O)c2[nH]c3cc(C)ccc3c2Sc2ccc(Cl)cc2)c1OC | .
COc1ccc(CCn2c(NN)nc3ccsc3c2=O)cc1OC | .
CCC(=O)Nc1ccc2c(c1)ncn2C(C)(C)C | .
COc1cc2ccccc2cc1C(=O)Nc1ccc2c(c1)OCCO2 | .
O=C(C=Cc1ccccc1)N1CCN(c2cccc(Cl)n2)CC1 | .
c1ccc(-c2cn3c4ccccc4n(CCN4CCCCC4)c3n2)cc1 | 58.8
Cc1ccccc1N1C(=O)CS/C1=C(/C#N)C(=O)N1CCCCC1 | .
CC1(C)CC(O)CC(C)(C)N1CC(O)COc1ccc(-c2ccccc2)cc1 (configuration not stated) | .
COC(=O)c1ccc(CSc2nnc3n(N)cnn23)cc1 | .
CC1=C(/C=C/C(C)=C/C=C/C(C)=C\C(=O)O)C(C)(C)CCC1 | 29.0
O=c1cc(-c2ccccc2)oc2cc(Cl)ccc12 | .
